# Only some compounds are listed: those with a hit (about 9.9% of all), similar ones and a draw of the others.
# IL-1B inflam inh: qHTS for Inhibitors of Inflammasome Signaling: IL-1-beta AlphaLISA Primary Screen | THP-1 LPS/ATP IL-1B secretion, AlphaLISA, 16 h; stronger effect = lower value | activity change, % at 57.5 µM | hit rate 4.7% among 360,000 | AID 743279, 2014; in the data active means activity change below about -50%; inconclusive means mostly about -30% to -49%; further: on the % scale 0 is the no-effect control and ±100 the full control effect
#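 THP-1 cells pretreated 1 hr with compounds (up to 57.5 uM final), then stimulated with LPS (250 ng/mL final) plus ATP (1.25 mM final); secreted IL-1B measured by AlphaLISA after 16 hr, decreased signal indicating inhibition.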
# KB-V1 MDR tox: qHTS assay for MDR1-selective chemotherapeutics: Primary screen using the drug-selected MDR subline cells KB-V1. KB-V1 MDR cells viability, CellTiter-Glo, 72 h. Potency, µM (series often up to 46.1 µM), actives largely listed as cytotoxic. hit rate 3.4% among 400,000; further: potency means the concentration at half of the fitted maximal effect; on the % scale 0 is the no-effect control and ±100 the full control effect; nearly all actives have a fitted effect of over 60% in size
#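 Cytotoxicity toward P-gp-expressing KB-V1 cells was determined as loss of CellTiter-Glo luminescence after 72 h at 37 degrees C. Compounds were tested in quantitative HTS format across a concentration range, with curves fitted to normalized data.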
# KB-3-1 cytotox: qHTS assay for MDR1-selective chemotherapeutics: Primary screen using the parental adenocarcinoma cell KB-3-1; AID 1347075, 2019; hit rate 1.4% among 400,000; KB-3-1 viability, CellTiter-Glo ATP luminescence, 72 h; Potency, µM (doses to about 46.1 µM), most hits filed as cytotoxic; further: potency means the concentration at half of the fitted maximal effect; on the % scale 0 is the no-effect control and ±100 the full control effect; nearly all actives have a fitted effect of over 60% in size
#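 Multi-concentration cytotoxicity screen in KB-3-1 cells grown in DMEM lacking phenol red with 10% FBS. After 72 h at 37 °C with compound, ATP-dependent luminescence was recorded.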
# SW480 rereplic: A quantitative high throughput screen for small molecules that induce DNA re-replication in SW480 colon adenocarcinoma cells. SW480 DNA re-replication, Hoechst DNA content imaging, 48 h. Potency, µM (highest dose often 46.1 µM), for the others: top-dose re-replication activation, actives largely listed as activators. hit rate 1.8% among 340,000. AID 624297, 2012; further: potency means the concentration at half of the fitted maximal effect; % of control where 0% means no effect; nearly all actives have a fitted effect of over 55% in size
#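 SW480 cells exposed to compounds for 48 hr at 37 C, 5% CO2, then Hoechst-stained 40 min. Nuclear DNA content imaged by fluorescence scanning (405 nm excitation, 500-530 nm emission); re-replication scored as increased high-intensity nuclei.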
# MCF10A rereplic: A quantitative high throughput screen for small molecules that induce DNA re-replication in MCF 10a normal breast cells; MCF 10A DNA re-replication, Hoechst nuclear intensity, 48 h; Potency, µM (titrated, usually from 46.1 µM), without a hit: at the top dose activity, positive = re-replication, hits mostly activators; hit rate 2.9% among 350,000; further: potency means the concentration at half of the fitted maximal effect; % of control where 0% means no effect; nearly all actives have a fitted effect of over 50% in size
# * marks the source's active call; other numbers are inactive results; i = inactive; ? = inconclusive; . = no result given. Unless noted, the call rests on the fitted dose curve; in most records, active means well fitted curve in the direction sought with a large enough effect; inconclusive means small, poorly fitted or top-dose-only effect, or another doubt; inactive means no such curve, though single readings can be large; an effect the other way counts as inactive or inconclusive.
SMILES,IL-1B inflam inh,KB-V1 MDR tox,KB-3-1 cytotox,SW480 rereplic,MCF10A rereplic
CCNC(=S)/C(=C(/[O-])c1ccc([N+](=O)[O-])cc1)[n+]1ccccc1,-29,i,i,-5%,-7%
NS(=O)(=O)c1ccc(N/N=C/C=C/c2ccccc2[N+](=O)[O-])cc1,-54*,i,?,-5%,2%
Cc1cc(C)nc(N2CCC(C(=O)NCc3ccco3)CC2)n1,-1,16µM*,i,-7%,3%
CCc1ccc(NC(=O)C(=O)NCC(c2ccc3c(c2)OCO3)N2CCN(C)CC2)cc1 (centres undefined),.,i,i,.,.
CCCCOc1ccc(C(=O)NN2C(=O)NC3(CCCCC3)C2=O)cc1OC,8,i,i,3%,-1%
N=c1c(C(=O)NCc2ccco2)cc2c(=O)n3ccccc3nc2n1CC1CCCO1 (centres undefined),7,i,i,?,?
COc1cccc(/C=N/NC(=O)C[n+]2ccccc2)c1OC,6,i,i,-4%,?
O=C1COc2ccc(-c3csc(NCCc4ccccc4)n3)cc2N1,-76*,i,?,-3%,0%
Cc1nn2c(NCc3ccccn3)c3c(nc2c1-c1ccccc1)CCC3,.,9.2µM*,?,?,-11%
COc1cc2oc(=O)cc(CN(Cc3ccccc3)Cc3ccccc3)c2cc1Cl,28,i,i,.,.
CCN(C(=O)COC(=O)c1cc([N+](=O)[O-])ccc1N1CCOCC1)c1ccccc1,-1,?,i,7%,-4%
C=C(C)CN1CCN(S(=O)(=O)c2ccc(C)c(N(C)S(=O)(=O)c3ccc(C)cc3)c2C)CC1,-1,?,i,1%,?
COc1cccc(/C=N/Nc2nc3ccccc3n3cnnc23)c1,16,i,i,-7%,10%
COc1cccc(CN2CCN(S(=O)(=O)c3ccc(Br)cc3)CC2)c1,?,?,i,7%,2%
COc1ccccc1CN(C)CC(=O)Nc1cccc2ccccc12,-60*,i,i,-16%,1%
COc1ccc(-c2csc(NC(=O)CSc3nc(SC)ns3)n2)cc1,9,i,i,1%,?
CC1CCCN(Cc2c(O)ccc3c(=O)c(-c4ccc(Cl)cc4)c(C(F)(F)F)oc23)C1 (centres undefined),.,i,i,.,.
Cc1nn(Cc2ccc(F)cc2)c2sc(C(=O)Nc3ccccc3N3CCOCC3)cc12,-17,i,i,1%,12%
COC(=O)C(Cc1c[nH]c2ccccc12)NC(C)=O (centres undefined),5,?,i,1%,-10%
COc1ccc(S(=O)(=O)NCCc2nnc3ccc(SCC(=O)Nc4nc(C)cs4)nn23)cc1,17,i,i,2%,4%
O=S(=O)(NCCc1ccccc1)c1cccc2nsnc12,-12,?,i,?,5.2µM*
Cc1nc2ccccc2n1Cc1ccc(Br)cc1,-63*,?,?,-2%,-2%
CCCC(C(=O)NC1CCCC1)N(Cc1cccs1)C(=O)c1snc(C(N)=O)c1N (centres undefined),-4,2.3µM*,i,-1%,-4%
CCCCN(C(=O)CCC(=O)Nc1cc(C)on1)C(C(=O)NC1CCCC1)c1ccccc1C (centres undefined),-3,?,i,0%,15%
O=[N+]([O-])c1cccc(/C=N/N2CCN(Cc3ccccc3)CC2)c1,-25,i,i,-19%,4%
SMILES,IL-1B inflam inh,KB-V1 MDR tox,KB-3-1 cytotox,SW480 rereplic,MCF10A rereplic
CN(C)c1ccc(/C=C2\C=Cc3ccccc32)cc1[N+](=O)[O-],.,i,i,.,.
Cc1ccc(/C=C(\NC(=O)c2ccccc2)C(=O)OCc2ccccc2)cc1,0,16µM*,i,3%,3%
S=C(c1ccc2c(c1)OCO2)N1CCN(c2cccc(Cl)c2)CC1,31,?,4.1µM*,5.2µM*,1.5µM*
Cc1cc2oc(=O)cc(CN3CCN(S(=O)(=O)/C=C/c4ccccc4)CC3)c2cc1C,-8,2.6µM*,i,15%,3%
Oc1ccc(COCc2ccccc2)c2cccnc12,108,?,?,3.3µM*,?
CCCCN(C(=O)CCC(=O)Nc1cc(C)on1)C(C(=O)NC1CCCC1)c1ccc(F)cc1 (centres undefined),-77*,?,i,?,?
Cc1ccc(S(=O)(=O)NCCC(=O)Nc2ccc(Cl)c(Cl)c2)cc1,-10,15µM*,?,-3%,?
CCOC(=O)c1sc(NC(=O)CSc2nnnn2-c2ccc(C)c(C)c2)nc1C,60,i,i,1%,5.8µM*
CC(C)(Oc1ccc(Cl)cc1)C(=O)NC1CC1,-10,i,i,-15%,-23%
C(=N\Nc1ccccc1)/c1nc2ccccc2s1,0,i,i,22%,17%
CN=C1S/C(=C\c2ccc(N3CCOCC3)c(F)c2)C(=O)N1C,13,16µM*,?,?,19%
O=C1CCc2cc(S(=O)(=O)NC(C(=O)Nc3ccc(F)cc3)c3ccccc3)ccc2N1 (centres undefined),.,i,i,.,.
CN(C)c1ccc(-c2nnc3n(Cc4ccccc4)c(=O)c4ccccc4n23)cc1,.,i,i,.,.
CCCS/C(N)=N/N=C/c1cc(C)ccc1O,-51*,?,i,?,?
Cc1ccc2sc(-c3ccc(NC(=O)c4cc(-n5cnnc5)ccc4Cl)cc3)nc2c1,-16,i,?,15µM*,2.6µM*
COc1ccc(OC)c(NC(=O)CCN2C(=O)c3ccccc3C2=O)c1,0,i,i,?,-3%
CC(C)CNC(=O)C(=O)Nc1ccc2c(c1)N(S(=O)(=O)c1cccs1)CCC2,-6,i,i,-28%,3%
Cc1ccc(NC(=S)NNC(=O)c2c(Cl)c(C)nn2C)cc1,15,16µM*,i,0%,?
CS(=O)(=O)NC1c2cccc3cccc(c23)C1Sc1nncn1/N=C/c1ccco1 (centres undefined),-60*,i,i,-6%,-6%

# Screening results deposited in PubChem by National Center for Advancing Translational Sciences (NCATS).
